This note sets out measurements from PubChem BioAssay.

Active and inactive are the calls of the source. Unless noted, no rule for the calls is given here.

Assay [1] relates to Wnt5a (protein binding on small-molecule microarray). As to the kind of experiment: small molecules binding Wnt5a protein – biophysical, small-molecule microarray, 635/667 nm fluorescence, primary screen (AID 1142).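 Also: fluorescence read at 667 nm with signal to noise per printed feature.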 The conditions noted are these: 635 nm fluorescence, higher = more signal.
Assay [2] can be described thus: ATP-based viability of Huh7 replicon cells – cell-based, CellTiter-Glo luminescence, basal, 48 h, cytotoxicity control for HCV replication inhibitor project, primary screen (AID 1143).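 Also: Huh7 hepatoma cells carrying a hepatitis C replication reporter with no stimulus; test concentration not given here.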 The conditions noted are these: higher = more signal, called active from +8 up or from −8 down.
Assay [3] is described as follows: Pseudomonas biofilm growth suppression – PAO1 strain, BacTiter-Glo luminescence, LB-PBS, primary screen (AID 1144). The conditions noted are these: P. aeruginosa PAO1 biofilm, 12 h, higher = more signal.
Assay [4] in a line: basal CRE-LacZ reporter activity in PC12 – cell-based, unstimulated, primary screen (AID 1145). The conditions noted are these: no forskolin, luminescence, 4.5 h, higher = more signal, called active from +8 up or from −8 down.
Assay [5] in a line: forskolin-driven CRE-LacZ activity in PC12 – cell-based, CRE-LacZ reporter, forskolin-stimulated, primary screen (AID 1146).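 Also: PC12 cells with 6xCRE LacZ reporter stimulated by forskolin 10 µM; beta-galactosidase reporter signal reflecting CREB driven transcription.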 The conditions noted are these: luminescence, 4.5 h, higher = more signal, called active from +8 up or from −8 down.
The target in assay [6] is Streptavidin (Streptomyces avidinii) (UniProt P22629). Nature of the assay: compounds binding control protein streptavidin – biophysical, small-molecule microarray, 635/667 nm fluorescence, artefact control for SMM compound annotation, primary screen (AID 1147).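 Also: signal reflects streptavidin binding to arrayed compounds as a control protein.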 The conditions noted are these: higher = more signal.
The nature of assay [7]: probe aInhba binding on compound microarray – biochemical, small-molecule microarray, 635/667 nm fluorescence, primary screen (AID 1148).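 Also: score merges 667nm spot fluorescence with signal-to-noise for antibody binding to printed compounds.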 The conditions noted are these: higher = more signal.
In assay [8] the target is Torsin-1A (Homo sapiens) (UniProt O14656). As to the kind of experiment: TOR1A wild-type binding on microarray – cell lysate, small-molecule microarray, lysate, 635/667 nm, primary screen (AID 1149). The conditions noted are these: COS7 hTOR1A-WT lysate, 635 nm fluorescence, higher = more signal.
The target is the same in assay [9]. As to the kind of experiment: torsin A mutant lysate binding on microarrays – cell lysate, small-molecule microarray, COS7 lysate, 635/667 nm fluorescence, primary screen (AID 1150).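 Also: score pools 667 nm emission and signal to noise measuring lysate protein binding.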 The conditions noted are these: COS7 hTOR1A mutant lysate, 635 nm fluorescence, higher = more signal.
In assay [10] the test system is Sonic hedgehog protein (Shh). As to the kind of experiment: Sonic hedgehog microarray binding compounds – biochemical, small-molecule microarray, 635/667 nm fluorescence, primary screen (AID 1151).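 Also: Shh protein binding to compounds spotted on small-molecule microarray slides; score combines spot fluorescence intensity with signal-to-noise across triplicate slides.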 The conditions noted are these: 635 nm fluorescence, higher = more signal.

Chain of Streptavidin (Streptomyces avidinii) (P22629 whole entry, looked up): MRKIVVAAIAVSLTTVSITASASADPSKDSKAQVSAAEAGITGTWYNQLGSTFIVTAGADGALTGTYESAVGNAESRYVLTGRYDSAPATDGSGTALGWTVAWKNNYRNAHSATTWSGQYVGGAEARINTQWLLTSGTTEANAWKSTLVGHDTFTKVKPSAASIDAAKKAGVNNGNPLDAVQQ
Chain of Torsin-1A (Homo sapiens) (O14656 whole entry, looked up): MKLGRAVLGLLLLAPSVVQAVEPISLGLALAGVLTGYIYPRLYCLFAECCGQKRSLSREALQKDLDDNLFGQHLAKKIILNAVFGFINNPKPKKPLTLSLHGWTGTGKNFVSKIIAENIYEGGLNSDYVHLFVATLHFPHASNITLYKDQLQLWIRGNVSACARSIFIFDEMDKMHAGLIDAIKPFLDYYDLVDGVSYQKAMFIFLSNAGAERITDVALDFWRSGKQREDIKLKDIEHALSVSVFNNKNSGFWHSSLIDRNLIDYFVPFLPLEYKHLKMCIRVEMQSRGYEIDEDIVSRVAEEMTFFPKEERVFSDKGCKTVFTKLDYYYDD

For the compound `C=CCC(OC(C)=O)[C@@H]1[C@@H](N(Cc2cccc3ccccc23)C(=O)c2cccc3ccccc23)c2cc(OCCCO)ccc2N1C(=O)c1ccc(-c2ccccc2)cc1` (stereo not given in full), the composite z-score in assay [1] is -0.0964; in [6] it was 0.116; in assay [7], 0.0543; in the assay with Torsin-1A (Homo sapiens) [8] it was -0.104; with Torsin-1A (Homo sapiens) [9], 0.292; in assay [10], 0.556. Also, the z-score in [2] was -1.56 (inactive); in assay [3] it was 1.21 (inactive); in assay [4], -0.113 (inactive); in assay [5] it was 1.24 (inactive).

For `COc1cc(OC)c(C(O)C2C=CC3C(=O)N(C)C(=O)C3N2NC(=O)OC(C)(C)C)cc1Br` (stereo not given), the composite z-score in assay [1] was found to be 0.326; in [6], 1.25; in [7] it was 0.194; with Torsin-1A (Homo sapiens) [8] it was 0.443; with Torsin-1A (Homo sapiens) [9] it was 0.315; in assay [10] it was 0.568. Moreover, the z-score in assay [2] was 0.558 (inactive); in assay [3], -0.224 (inactive); in assay [4] it was 1.2 (inactive); in [5], 0.922 (inactive).

As to `O=C(NCC(F)(F)F)[C@@H]1c2ccccc2C(=O)N(Cc2ccc(OC(F)(F)F)cc2)[C@H]1c1ccc(CO)cc1`, the composite z-score in [1] is 0.119; in assay [6], -0.176; in [7] it was -0.0672; with Torsin-1A (Homo sapiens) [8], 0.176; in the assay with Torsin-1A (Homo sapiens) [9], -0.0108; in assay [10], 1.74. The z-score in [2] was -2.41 (inactive); in assay [3], -0.652 (inactive); in [4], 0.531 (inactive); in assay [5], 0.118 (inactive).

With `COc1ccc(CCNC(=O)[C@@H]2c3ccccc3C(=O)N(Cc3cc(C(F)(F)F)cc(C(F)(F)F)c3)[C@H]2c2ccc(CO)cc2)cc1`, the composite z-score in [1] is 0.822; in [6], 0.915; in assay [7], -0.016; in the assay with Torsin-1A (Homo sapiens) [8], -0.498; in the assay with Torsin-1A (Homo sapiens) [9], -0.181; in assay [10], 0.355. Also, the z-score in [2] is -1.41 (inactive); in assay [3], 0.703 (inactive); in assay [4], 0.441 (inactive); in assay [5] it was 0.632 (inactive).

Consider `CN(C)CCCNC(=O)[C@@]1(c2ccc([N+](=O)[O-])cc2)CC(=O)N(CC23CC4CC(CC(C4)C2)C3)[C@@H]1c1ccc(CO)cc1I`, for which the composite z-score is 0.607 in [1]; 0.164 in [6]; 0.206 in [7]; 0.835 with Torsin-1A (Homo sapiens) [8]; 0.996 with Torsin-1A (Homo sapiens) [9]; 1.96 in [10]. The z-score is -5.93 (inactive) in [2], -0.263 (inactive) in [3], 0.468 (inactive) in [4] and 0.372 (inactive) in assay [5].

Regarding `CC(C)C[C@@H]1NC(=O)[C@@H]2C[C@H](C(=O)NCCCCN(C)C)[C@H](c3cccc(OCCO)c3)N2C1=O`, the composite z-score is -0.179 in [1]; -0.911 in assay [6]; 0.0108 in [7]; 0.352 in the assay with Torsin-1A (Homo sapiens) [8]; 0.718 with Torsin-1A (Homo sapiens) [9]; 1.24 in assay [10]. Further, the z-score in assay [2] is -0.193 (inactive); in [3], -1.25 (inactive); in assay [4] it was -0.817 (inactive); in assay [5], 0.645 (inactive).

With `C[C@H]1NC(=O)[C@@]23C(=O)N[C@@H](Cc4ccccc4)C2[C@H](C)[C@@]2(C)O[C@H]2C3/C=C/C/C=C\CNC(=O)[C@H](Cc2ccccc2)NC1=O` (stereo not given in full), the composite z-score was 0.0319 in [1]; -0.178 in assay [6]; -0.0963 in assay [7]; -0.2 with Torsin-1A (Homo sapiens) [8]; 0.113 with Torsin-1A (Homo sapiens) [9]; 1.63 in assay [10]. The z-score is -0.945 (inactive) in assay [2], -0.773 (inactive) in assay [3], -0.508 (inactive) in assay [4] and -0.0421 (inactive) in assay [5].

As to `CCOC(=O)[C@H]1[C@@H]2C(=O)N3CCC[C@H]3[C@H](O[Si](C(C)C)(C(C)C)C(C)C)[C@H]2C=C2CCN(S(=O)(=O)c3ccc(C)cc3)C[C@H]21`, the composite z-score in assay [1] is 0.0328; in assay [6], 1.03; in [7] it was -0.0468; with Torsin-1A (Homo sapiens) [8], 0.353; in the assay with Torsin-1A (Homo sapiens) [9] it was 0.163; in assay [10], 1.58. Further, the z-score in assay [2] was -5.75 (inactive); in assay [3], 0.426 (inactive); in assay [4], 0.673 (inactive); in assay [5] it was 0.986 (inactive).

In the case of `COC(=O)[C@@]1(Cc2ccccc2)[C@H]2c3cc(C(=O)N(C)C)n(CCN4CNCC4=O)c3C[C@H]2CN1C(=O)c1ccccc1`, the composite z-score was 0.569 in assay [1]; 1.54 in assay [6]; 1.28 in assay [7]; 3.83 in the assay with Torsin-1A (Homo sapiens) [8]; 4.06 in the assay with Torsin-1A (Homo sapiens) [9]; -1.85 in assay [10]. The z-score was 0.106 (inactive) in [2], -0.505 (inactive) in assay [3], 0.0007 (inactive) in assay [4] and 0.547 (inactive) in assay [5].

In the case of `COCCOC(=O)N1C(=O)[C@@]2(c3cc(C#CC4=CCCCC4)ccc31)[C@H](c1ccccc1OCCO)N1[C@H](c3ccccc3)[C@H](c3ccccc3)OC(=O)[C@H]1[C@@H]2C(=O)N1CCCCCCC1`, the composite z-score in assay [1] was 0.582; in assay [6], 0.342; in assay [7], -0.584; in the assay with Torsin-1A (Homo sapiens) [8], 0.931; with Torsin-1A (Homo sapiens) [9] it was 0.156; in assay [10], 0.755. Further, the z-score in [2] was -4.01 (inactive); in assay [3], 0.727 (inactive); in assay [4], -0.402 (inactive); in assay [5], 0.207 (inactive).

As for `C=CC1c2cc(O)c(OC)cc2CCN1Cc1cc2c(cc1Br)OCO2` (stereo not given), the composite z-score is -0.158 in [1]; -0.361 in assay [6]; -0.128 in assay [7]; 1.34 with Torsin-1A (Homo sapiens) [8]; 0.587 with Torsin-1A (Homo sapiens) [9]; 0.672 in assay [10]. For the same compound, the z-score in [2] was -5.24 (inactive); in assay [3] it was 0.0937 (inactive); in [4] it was 0.299 (inactive); in assay [5] it was 0.962 (inactive).

For the compound `C=CCC(OC(C)=O)[C@@H]1[C@@H](N(Cc2cccc3ccccc23)C(=O)Cc2ccc(F)cc2)c2cc(OCCCO)ccc2N1C(=O)c1ccc2ccccc2n1` (stereo not given in full), the composite z-score is 0.243 in [1]; -0.0219 in assay [6]; 0.0614 in [7]; -0.149 in the assay with Torsin-1A (Homo sapiens) [8]; -0.101 in the assay with Torsin-1A (Homo sapiens) [9]; -0.0199 in assay [10]. Further, the z-score in assay [2] was 0.0889 (inactive); in assay [3], 0.0963 (inactive); in [4], 0.367 (inactive); in assay [5], 0.101 (inactive).

In the case of `C=CC[C@@]1(C(=O)N2CCOCC2)N=C(c2ccc(OCCCO)cc2)O[C@@H]1c1ccccc1CN=[N+]=[N-]`, the composite z-score is 0.935 in [1]; 1.28 in assay [6]; 0.305 in assay [7]; 0.495 with Torsin-1A (Homo sapiens) [8]; 1.46 with Torsin-1A (Homo sapiens) [9]; 0.0134 in assay [10]. Moreover, the z-score is -2.2 (inactive) in assay [2], 0.887 (inactive) in assay [3], 0.204 (inactive) in assay [4] and -0.818 (inactive) in [5].
